Assay [1] in a line: NCI Yeast Anticancer Drug Screen. Data for the rad50 strain (AID 155).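 Further: 0% = growth of vehicle-only cultures of the same strain.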 To be noted: S. cerevisiae rad50 strain growth inhibition, stronger effect = higher value. In short, it runs like this: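 DNA repair mutant yeast, compound exposure, growth read-out; inhibition is taken relative to vehicle.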
Assay [2] can be described thus: NCI Yeast Anticancer Drug Screen. Data for the mec2-1 strain (AID 157). To be noted: S. cerevisiae mec2-1 strain, stronger effect = higher value. Put shortly: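 Vehicle-treated cultures served as reference for growth inhibition of compound-exposed mec2-1 yeast.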
A short description of assay [3]: NCI Yeast Anticancer Drug Screen. Data for the sgs1 mgt1 strain (AID 161).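 Further: 0% = growth of cultures given vehicle only.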 Conditions: S. cerevisiae sgs1 mgt1 strain, stronger effect = higher value. Put shortly:
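Test agents were incubated with a DNA-repair-mutant yeast strain. Growth was then read and compared against vehicle-treated controls.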

Assay [4] is described as follows: NCI Yeast Anticancer Drug Screen. Data for the cln2 rad14 strain (AID 165).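 Further: 0% = growth equal to vehicle treated cultures.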 Conditions: S. cerevisiae cln2 rad14 strain, stronger effect = higher value. Put shortly:
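Each compound was tested on cln2 rad14 yeast. Inhibition of growth was calculated against vehicle-exposed controls.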

Assay [5] can be described thus: NCI Yeast Anticancer Drug Screen. Data for the bub3 strain (AID 167). To be noted: S. cerevisiae bub3 mutant strain, stronger effect = higher value. Put shortly: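 In this screen, a yeast mutant lacking normal mitotic checkpoint function is challenged with compound. Relative growth versus vehicle gives the inhibition value.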
A short description of assay [6]: NCI Yeast Anticancer Drug Screen. Data for the mlh1 rad18 strain (AID 175). To be noted: S. cerevisiae mlh1 rad18 strain growth inhibition, stronger effect = higher value. Put shortly: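 Vehicle-treated cultures served as the reference for growth inhibition in a yeast strain carrying DNA damage repair alterations exposed to each compound.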
[7] abbreviates: at 5.0 µM (retest, dose inferred, filed as 0.5).
Where [8] appears, read: at 50.0 µM (retest, dose inferred, filed as 5.0).

The structures appear in SMILES notation. The panel holds about 79,000 compounds, 15% with a hit somewhere; the sample as a whole holds those more often. Unmarked numbers belong to inactive results. Activity calls are given as the source filed them. No stated cut-off is given here; in the data, active means growth inhibition above about 70%; inactive means the rest.

Take `CC(=O)OCC12CC(O)C(C)=CC1OC1C(O)C(OC(C)=O)C2(C)C12CO2` (configuration not stated): the growth inhibition was 8% in assay [1] (setting [7]); 33% in assay [1] (setting [8]); 91.8% (active) in assay [1] (at 50.0 µM); 12% in assay [2] (setting [7]); 36% in assay [2] (setting [8]); 91% (active) in assay [2] (at 50.0 µM). Moreover, the growth inhibition was 13% in assay [3] (setting [7]); 36% in assay [3] (setting [8]); 90.3% (active) in assay [3] (at 50.0 µM); 16% in assay [4] (setting [7]); 39% in assay [4] (setting [8]); 77.3% (active) in assay [4] (at 50.0 µM). Further, the growth inhibition was 8% in assay [5] (setting [7]); 21% in assay [5] (setting [8]); 91.8% (active) in assay [5] (at 50.0 µM); 8% in assay [6] (setting [7]); 37% in assay [6] (setting [8]); 92.1% (active) in assay [6] (at 50.0 µM).
With `CC(=O)c1cc(CN(CCCl)CCCl)c(O)c(CN(CCCl)CCCl)c1O`, the growth inhibition in assay [1] (setting [7]) was 5%; in assay [1] (setting [8]) it was 12%; in assay [1] (at 50.0 µM) it was 90.5% (active); in assay [2] (setting [7]) it was -13%; in assay [2] (setting [8]), 14%; in assay [2] (at 50.0 µM), 77.7% (active). In addition, the growth inhibition is 10% in assay [3] (setting [7]); 34% in assay [3] (setting [8]); 96.2% (active) in assay [3] (at 50.0 µM); 4% in assay [4] (setting [7]); 6% in assay [4] (setting [8]); 63.1% in assay [4] (at 50.0 µM). For the same compound, the growth inhibition was 3% in assay [5] (setting [7]); 6% in assay [5] (setting [8]); 78.6% (active) in assay [5] (at 50.0 µM); -4% in assay [6] (setting [7]); 45% in assay [6] (setting [8]); 89.5% (active) in assay [6] (at 50.0 µM).
As for `O=C(CBr)OC1CCCCC1`, the growth inhibition in assay [1] (setting [7]) is 73% (active); in assay [1] (setting [8]) it was 97% (active); in assay [1] (at 50.0 µM) it was 91% (active); in assay [2] (setting [7]), 41%; in assay [2] (setting [8]), 98% (active); in assay [2] (at 50.0 µM), 69.4%. Also, the growth inhibition was 55% in assay [3] (setting [7]); 98% (active) in assay [3] (setting [8]); 87.4% (active) in assay [3] (at 50.0 µM); 24% in assay [4] (setting [7]); 80% (active) in assay [4] (setting [8]); 10.9% in assay [4] (at 50.0 µM). In addition, the growth inhibition was 60% in assay [5] (setting [7]); 97% (active) in assay [5] (setting [8]); 75.8% (active) in assay [5] (at 50.0 µM); 69% in assay [6] (setting [7]); 98% (active) in assay [6] (setting [8]); 90.4% (active) in assay [6] (at 50.0 µM).
On to `NC(=O)c1ccc(C(=O)Nc2ccc([As](=O)(O)O)cc2)cc1`, for which the growth inhibition in assay [1] (setting [7]) is 30%; in assay [1] (setting [8]), 21%; in assay [1] (at 50.0 µM) it was -3.85%; in assay [2] (setting [7]), 6%; in assay [2] (setting [8]) it was 3%; in assay [2] (at 50.0 µM), -26.7%. Besides, the growth inhibition is 22% in assay [3] (setting [7]); 3% in assay [3] (setting [8]); -43.2% in assay [3] (at 50.0 µM); 2% in assay [4] (setting [7]); -14% in assay [4] (setting [8]); 49.4% in assay [4] (at 50.0 µM). For the same compound, the growth inhibition was -7% in assay [5] (setting [7]); 1% in assay [5] (setting [8]); -13.1% in assay [5] (at 50.0 µM); 11% in assay [6] (setting [7]); 9% in assay [6] (setting [8]); -15.9% in assay [6] (at 50.0 µM).
Take `Nc1ccccc1C(=O)c1ccccc1`: the growth inhibition in assay [1] (setting [7]) is 4%; in assay [1] (setting [8]) it was 8%; in assay [1] (at 50.0 µM) it was 76.2% (active); in assay [2] (setting [7]), 1%; in assay [2] (setting [8]) it was 4%; in assay [2] (at 50.0 µM), 11%. Also, the growth inhibition in assay [3] (setting [7]) is 1%; in assay [3] (setting [8]), 10%; in assay [3] (at 50.0 µM) it was 38.1%; in assay [4] (setting [7]) it was 4%; in assay [4] (setting [8]), 1%; in assay [4] (at 50.0 µM) it was 3.25%. In addition, the growth inhibition is 0% in assay [5] (setting [7]); -3% in assay [5] (setting [8]); 47.2% in assay [5] (at 50.0 µM); 4% in assay [6] (setting [7]); 5% in assay [6] (setting [8]); 75.7% (active) in assay [6] (at 50.0 µM).
For the compound `COc1ccc(/C=C(\C)[N+](=O)[O-])cc1OC`, the growth inhibition in assay [1] (setting [7]) was 53%; in assay [1] (setting [8]), 97% (active); in assay [1] (at 50.0 µM), 90.1% (active); in assay [2] (setting [7]) it was 41%; in assay [2] (setting [8]), 99% (active); in assay [2] (at 50.0 µM), 92% (active). The growth inhibition was 55% in assay [3] (setting [7]); 99% (active) in assay [3] (setting [8]); 91% (active) in assay [3] (at 50.0 µM); 26% in assay [4] (setting [7]); 98% (active) in assay [4] (setting [8]); 87.3% (active) in assay [4] (at 50.0 µM). Also, the growth inhibition in assay [5] (setting [7]) was 42%; in assay [5] (setting [8]) it was 98% (active); in assay [5] (at 50.0 µM), 93.8% (active); in assay [6] (setting [7]) it was 58%; in assay [6] (setting [8]), 99% (active); in assay [6] (at 50.0 µM), 93% (active).
On to `O=C([O-])C(F)(F)C(F)(F)F.[C-]#[O+].[C-]#[O+].[C-]#[O+].[C-]#[O+].[C-]#[O+].[Re]`, for which the growth inhibition in assay [1] (setting [7]) was 15%; in assay [1] (setting [8]), 15%; in assay [1] (at 50.0 µM) it was 83.7% (active); in assay [2] (setting [7]), 13%; in assay [2] (setting [8]), 13%; in assay [2] (at 50.0 µM), 92% (active). The growth inhibition is 12% in assay [3] (setting [7]); 12% in assay [3] (setting [8]); 90.7% (active) in assay [3] (at 50.0 µM); 12% in assay [4] (setting [7]); 12% in assay [4] (setting [8]); 68.5% in assay [4] (at 50.0 µM). For the same compound, the growth inhibition is -4% in assay [5] (setting [7]); -4% in assay [5] (setting [8]); 91.5% (active) in assay [5] (at 50.0 µM); 10% in assay [6] (setting [7]); 10% in assay [6] (setting [8]); 44% in assay [6] (at 50.0 µM).
With `Cc1ccc(N=P(c2ccccc2)(c2ccccc2)c2ccccc2)cc1.[Br][Hg][Br]`, the growth inhibition in assay [1] (setting [7]) was 99% (active); in assay [1] (setting [8]), 99% (active); in assay [1] (at 50.0 µM), 98.8% (active); in assay [2] (setting [7]) it was 100% (active); in assay [2] (setting [8]), 100% (active); in assay [2] (at 50.0 µM) it was 97.6% (active). Besides, the growth inhibition in assay [3] (setting [7]) was 99% (active); in assay [3] (setting [8]), 99% (active); in assay [3] (at 50.0 µM) it was 98% (active); in assay [4] (setting [7]) it was 99% (active); in assay [4] (setting [8]), 99% (active); in assay [4] (at 50.0 µM) it was 98.3% (active). Also, the growth inhibition was 98% (active) in assay [5] (setting [7]); 99% (active) in assay [5] (setting [8]); 98.8% (active) in assay [5] (at 50.0 µM); 99% (active) in assay [6] (setting [7]); 99% (active) in assay [6] (setting [8]); 97.1% (active) in assay [6] (at 50.0 µM).
For `O=S(O)O.O=S(O)O.[Co].[NH2-].[NH2-].[NH2-].[NH2-]`, the growth inhibition is 7% in assay [1] (setting [7]); 21% in assay [1] (setting [8]); -5.55% in assay [1] (at 50.0 µM); -1% in assay [2] (setting [7]); 7% in assay [2] (setting [8]); 29.4% in assay [2] (at 50.0 µM). The growth inhibition in assay [3] (setting [7]) was 20%; in assay [3] (setting [8]), 22%; in assay [3] (at 50.0 µM) it was 2.5%; in assay [4] (setting [7]), 33%; in assay [4] (setting [8]), 16%; in assay [4] (at 50.0 µM) it was 47.9%. For the same compound, the growth inhibition in assay [5] (setting [7]) is 12%; in assay [5] (setting [8]), 5%; in assay [5] (at 50.0 µM), -5.25%; in assay [6] (setting [7]) it was 3%; in assay [6] (setting [8]) it was 26%; in assay [6] (at 50.0 µM), 16%.

(Values after PubChem BioAssay (NCI).)
